From PubChem BioAssay
NS1 inh = inhibitors of influenza NS1 protein function; Potency, µM (doses to about 46.1 µM), for inactives: top-dose activity, positive = more growth; actives 0.4% (n = 270,000); AID 2326; calls by dose curve; further: actives are rising curves; nearly all actives have a fitted effect of over 50% in size
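OD600 was taken as the measure of yeast growth restored by compound in an NS1-expressing S. cerevisiae strain. Cells had been washed out of glucose medium and diluted 1:100 into galactose -URA medium, pH 6.0.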
Pf growth 48h = P. falciparum growth inhibition at 48 hours (one generation); Potency, µM (titrated, usually from 28.7 µM), inactives show at the highest dose activity change, negative = inhibition, usual class: inhibitors; P. falciparum luciferase growth in erythrocytes, 48 h; actives 5.9% (n = 310,000); further: on the % scale 0 is the no-effect control and ±100 the full control effect
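In quantitative HTS format, infected erythrocytes bearing luciferase-reporter parasites were treated for a single generation at 37 C. Luminescence after adding detection reagent served as the growth measure.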
SARS PLP yeast = blocks SARS-CoV papain-like protease in a yeast assay; S. cerevisiae expressing SARS-CoV PLpro, growth rescue; Potency, µM (top dose mostly 32.9 µM), inactives show at the top dose activity, positive = growth rescue, actives largely listed as activators; actives 0.19% (n = 330,000); calls by dose curve; further: 0% is about no effect; nearly all actives have a fitted effect of over 55% in size
Pf growth 96h = P. falciparum growth inhibition at 96 hour, primary screen for plastid delayed-death inhibitors; P. falciparum luciferase reporter growth, 96 h; Potency, µM (highest dose often 28.7 µM), inactives show top-dose activity change, negative = inhibition, usual class: inhibitors; actives 6.9% (n = 320,000); AID 504834; further: on the % scale 0 is the no-effect control and ±100 the full control effect
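Luminescence readout: decreased luciferase signal marks inhibited growth of reporter-expressing P. falciparum in infected red cells (2% hematocrit, 0.05% parasitemia final), exposed to compound two generations (96 h, 37 C, 5% CO2).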
The depositor's hits bear a star; ? = inconclusive; . = no result shown; [ ] = dose if it differs, or a comment. Hits are enriched below; roughly 10% of the tested compounds scored in any of these assays. Unless noted, the call rests on the fitted dose curve; in most records, active means well fitted inhibition curve with a large enough effect; inconclusive means small, poorly fitted or top-dose-only effect, or another doubt; inactive means no such curve, though single readings can be large or run the other way. Potency means the concentration at half of the fitted maximal effect.

SMILES	NS1 inh	Pf growth 48h	SARS PLP yeast	Pf growth 96h
Fc1ccc(CCNC(=S)Nc2ccc(F)c(Cl)c2)cc1	-69%	?	-5%	4%
O=S(=O)(c1ccccc1)N1CCN(c2ccccc2)CC1	3%	-15%	-3%	250%
COc1ccc(CC(=O)Nc2cccc(-c3ccc4nncn4n3)c2)cc1OC	.	-9%	3%	-9%
NS(=O)(=O)c1ccc(NC(=O)COC(=O)COc2ccc(Br)cc2)cc1	5%	0%	-1%	21%
CCC(CO)Oc1cc(NCc2ccccc2Cl)c2ncn(C(C)C)c2c1 (stereo unspecified)	.	3.3µM*	2%	?
O=C(NC1CCCc2ccccc21)c1ccccc1OC(F)F (stereo unspecified)	-11%	-1%	-3%	?
O=C(CCc1ccc(S(=O)(=O)N2CCOCC2)cc1)Nc1c(F)cccc1F	.	.	0%	.
COC(=O)CNC(c1ccccc1)c1cc(Br)ccc1NS(=O)(=O)c1ccccc1 (stereo unspecified)	26%	15µM*	-21%	4%
COc1ccc(NC(=O)Nc2cccc([N+](=O)[O-])c2)cc1Cl	-3%	6.6µM*	-20%	26%
COc1ccc(C(=O)NCC(=O)OCC(=O)NC2CCCCCC2)cc1OC	.	.	1%	.
CC(C)C(=O)Nc1ccc(N2CCN(c3ccc(F)cc3)CC2)cc1	.	37%	0%	3%
CC1(c2ccc(Cl)cc2)NC(=O)N(CC(=O)N2CCCC2)C1=O (stereo unspecified)	?	-5%	5%	0%
Cc1ccc(S(=O)(=O)n2nc(-c3cccnc3)nc2N)cc1	-6%	18%	-2%	5%
Cc1ccccc1NC(=O)c1ccc(NC(=O)C2CC(=O)OC23CCCCC3)cc1 (stereo unspecified)	-4%	13µM*	1%	27%
Cc1ccc(Cl)cc1N1CCN(C2CCCCC2NS(=O)(=O)c2ccccc2)CC1 (stereo unspecified)	12%	?	-9%	19%
CCCOc1ccc(C(=O)Nc2cc(S(=O)(=O)N3CCOCC3)ccc2N2CCOCC2)cc1	.	12µM*	0%	?
COc1cccc(/C=C2\Sc3ccc(C(=O)NCc4cccnc4)cc3N(C)C2=O)c1	.	?	-4%	19%
CC(=O)Nc1ccc(S(=O)(=O)n2nc(-c3ccc(C)cc3)nc2N)cc1	-1%	-14%	5%	1.7µM*
Cc1ccc(C)n1-c1ccc(NC(=O)c2ccccc2)cc1	7%	?	8%	12µM*
Cc1[nH]c2ccccc2c1CCCO	0%	-4%	-1%	21%
CCN1C/C(=C/c2ccc(N3CCOCC3)cc2)C(=O)/C(=C/c2ccc(N3CCOCC3)cc2)C1	4%	7.4µM*	4%	4.1µM*
COc1cc(NC(=O)c2ccc(Cl)cc2)c(Cl)cc1NC(=O)c1cccnc1	6%	36%	0%	22%
Cc1noc(C)c1COc1ccc(C(=O)N2CCC(C(N)=O)CC2)cc1	.	.	1%	.
Cc1ccc(F)c(CNC(=O)C2CCC(=O)N(Cc3ccccn3)C2)c1F (stereo unspecified)	21%	7%	?	?
CCN(CC)C(=O)CSc1nc2c(sc(=S)n2-c2ccccc2)c(=O)n1-c1ccc(OC)cc1OC	11%	6.6µM*	0%	?
SMILES	NS1 inh	Pf growth 48h	SARS PLP yeast	Pf growth 96h
CCOC(=O)Cc1nc2ccccc2o1	.	10%	0%	3.3µM*
CCOc1cccc(/C=N/NC(=S)Nc2ccccc2[N+](=O)[O-])c1O	9%	-50%	6%	?
O=S(=O)(NCCCCNS(=O)(=O)c1c(F)cccc1F)c1ccc2c(c1)OCCO2	.	42%	1%	?
CCn1c(=O)n(CC)c2cc(N3CCCC3)c(NC(=O)c3cc(Br)ccc3OC)cc21	-12%	9.3µM*	1%	?
O=C(O)c1cccc(NC(=O)c2ccc(N3C(=O)c4ccc(C(=O)Nc5cccc(C(=O)O)c5)cc4C3=O)cc2)c1	1%	26%	6%	35%
CCN(CC)CCCNC(=O)CSc1nc(-c2ccc(F)cc2)cc(C(F)(F)F)n1	3%	3%	-2%	30%
CCC(COC)Oc1cc(NCc2ccccc2)c2ncn(C(C)C)c2c1 (stereo unspecified)	.	4.1µM*	0%	?
CC(=O)NCc1ccc(C(=O)CN2C(=O)NC3(CCCCC3C)C2=O)s1 (stereo unspecified)	.	?	2%	-3%
CC1CCN(C(=O)c2cc(Cl)ccc2NC(=O)c2ccco2)CC1	3%	6%	0%	2.3µM*
O=C(COC(=O)Cc1ccsc1)Nc1ccc(Cl)cn1	.	6%	-11%	-13%
Cc1nonc1OCCNCc1c(C(=O)N(C)C)nc2ccc(Cl)cn12	-52%	?	-5%	27%
CC(C)(C)OC(=O)N[C@@H](Cc1ccccc1)C(=O)NCC1CCC(C(=O)O)CC1 (stereo partly specified)	3%	6%	2%	16%
CC(C)(C)c1ccc(Cn2nnc3c(=O)[nH]c(C4CCCN(C(=O)c5cccs5)C4)nc32)cc1 (stereo unspecified)	-3%	?	-4%	4.1µM*
COCCCn1c(N)c(C(=O)Nc2ccccc2)c2nc3ccccc3nc21	9%	?	1%	?
OC(CNCCc1ccccc1)c1ccccc1 (stereo unspecified)	-10%	5.9µM*	2%	5.9µM*
CC(=O)Nc1ccc(OCC(=O)c2ccc(C)cc2C)cc1	-75%	?	-3%	.
CC(C)C1O[C@H](/C=C\c2ccccc2)OCC1(C)C (stereo partly specified)	3%	.	.	.
NS(=O)(=O)c1ccc(CCNS(=O)(=O)c2cccc3nsnc23)cc1	-15%	25%	0%	?
CCCN(C(=O)CSCC(=O)Nc1ccc(OC)cc1)c1c(N)n(Cc2ccccc2)c(=O)[nH]c1=O	.	-18%	2%	8%
NC(=S)N/N=C/c1ccccc1OC(=O)c1cc2ccccc2oc1=O	-7%	0.33µM*	15%	0.59µM*
CCOC(=O)C1CCN(C(c2cccnc2)c2c(NC(=O)c3ccco3)sc(C)c2C)CC1 (stereo unspecified)	-35%	0.29µM*	7%	-4%
CN(C)CCCNCC(=O)c1c(-c2ccccc2)n(C)c2ccccc12	-3%	.	-6%	?
COc1cc(/C=N/OCC(=O)NC23CC4CC(CC(C4)C2)C3)ccc1OCc1ccccc1	-9%	?	-11%	9.3µM*
O=C(CN1C(=O)c2ccccc2S1(=O)=O)N1CCCCC1	3%	127%	1%	19%
O=C(CSc1nnc(Cn2nnc3ccccc32)o1)N(Cc1ccc(Cl)cc1)c1ccccc1	23%	10µM*	5%	.
Cc1[nH]n(C(N)=S)c(=O)c1N=Nc1ccc2ccccc2c1	.	28%	-20%	4.7µM*
Cc1ccc(-c2ncccc2OC(=O)C23CC4CC(CC(C4)C2)C3)cc1	-34%	?	-15%	9.3µM*
COc1ccc(C(c2nnnn2Cc2ccc(F)cc2)N2CCN(c3ccccc3)CC2)cc1 (stereo unspecified)	-1%	12µM*	-8%	?
COc1ccc([C@]23Cc4cc(C#N)ccc4[C@H](O2)c2c(cc(C)n(Cc4ccccc4)c2=O)O3)cc1	22%	1.9µM*	2%[6.58 µM]	-4%[5.75 µM]
